Autofluor counter: compound fluorescence in toxin protease inhibitor counterscreen; compound autofluorescence counterscreen, microsphere flow cytometry; hits give high values; AID 624483; 3.1% of 360,000 active; fluorescence intensity (no concentration beside the values); in the data active = fluorescence intensity above about 16000; inconclusive = no clear call, values can overlap the other calls
Anthrax LF inh2: Bacillus anthracis LF protease inhibitors, primary screen, biochemical, multiplex microsphere, MLPCN library; Lethal factor (Bacillus anthracis), P15917; multiplex microsphere protease cleavage assay; inhibition, % at 10 µM; 0.12% of 360,000 active; note: plate controls were buffer without enzyme for full effect and enzyme alone for no effect
BoNT-F LC inh: BoNT/F light chain protease inhibitors, primary screen, biochemical, flow cytometry, MLPCN library; Botulinum neurotoxin type F light chain protease (Clostridium botulinum); Multiplex microsphere protease cleavage assay; inhibition, % at 10 µM; 0.22% of 360,000 active; in the data active = inhibition above about 35%, passing the limit was not always enough; inconclusive = no clear call, values can overlap the other calls; note: plate controls were buffer without enzyme for full effect and enzyme alone for no effect
BoNT A protease: BoNT/A light chain protease inhibitors, primary screen, biochemical, flow cytometry, MLPCN library; Botulinum neurotoxin type A light chain protease (Clostridium botulinum A str. ATCC 3502); multiplex microsphere protease substrate cleavage; inhibition, % at 10 µM; 0.17% of 360,000 active; note: plate controls were buffer without enzyme for full effect and enzyme alone for no effect
* marks the source's active call; other numbers are inactive results; u = inconclusive. A selection: hits, their analogues and other compounds. The true share with any hit is near 3.5%. Cut-off read from the data, not from the text of the source, unless noted: active = inhibition above about 30%; inconclusive = no clear call, values can overlap the other calls; inactive = below that.

SMILES	Autofluor counter	Anthrax LF inh2	BoNT-F LC inh	BoNT A protease
COc1ccc(C2C3=C(CC(C)(C)CC3=O)Oc3ncn(CC(C)C)c(=N)c32)cc1 (configuration not stated)	3290	0	-1	-1
O=C(NCCN1CCN(c2ccccc2)CC1)c1cccc(Br)c1	23925*	-1	0	0
CCOc1ccc(CCN2C(=S)N([C@@H](CC(C)C)CN3CCCC3CN3C(=S)NC[C@@H]3CC(C)C)C[C@@H]2CC(C)C)cc1 (some centres not stated)	4505	-9	-24	-2
CCCN1CN(Cc2ccco2)c2nc3ccccc3n2C1	18478*	1	4	u
COc1ccc2ccccc2c1CN(C)Cc1ccccc1	3116	-12	-7	-1
CCn1c(SCc2cccc(C)c2)nnc1-c1ccccc1	23697*	-1	-2	u
Cc1ccc(/C=C2\CCC3=C2OC(N)=C(C#N)C3c2ccc(C)cc2)cc1 (configuration not stated)	10272	6	42*	7
CN(Cc1ccccc1)Cc1c(F)cccc1F	22850*	-6	3	-2
CCCCCCCCN1C(=O)[C@H](CC(=O)NCCC(C)C)C[C@@]2(C(=O)OCC)CCCC=C12	5816	-12	-2	-1
CC(=O)c1cccc(NC(=O)NCc2cccnc2)c1	20530*	-1	0	0
Cc1c(Cl)cccc1NC(=O)CN1CCN(CCO)CC1	22331*	-11	2	2
CCc1noc(C)c1C(=O)OCC(=O)c1ccc(OC)c(OC)c1	3159	-5	3	0
CC(=O)Nc1cccc(NC(=O)c2ccc(Br)cc2)c1	4321	-4	-7	-1
COCCOC(=O)c1c(NC(=O)CN2CCOCC2)sc(C(N)=O)c1C	3101	1	-4	1
COC1=NC(=C(c2ccccc2)c2ccccc2)OC1=O	3706	-2	-2	0
O=C1/C(=C\c2ccco2)SC(=S)N1Cc1ccccc1	4535	34*	15	44*
CC1(CO)CCCC1NCCNC1CCCC1(C)CO (configuration not stated)	5970	-3	5	0
COc1cc(NC(=O)c2cc(Cl)ccc2Cl)ccc1-c1cc2ccccc2oc1=O	22732*	0	6	3
CC(=O)C1CCC2C3CCC4CC(=O)CCC4(C)C3C=CC12C (configuration not stated)	3354	-5	2	0
Cc1ccc(C(=O)NC2CC(C)(C)NC(C)(C)C2)cc1Cl	3135	3	u	-7
COC(=O)c1cc(F)c(-n2cncn2)c(F)c1	16245*	2	-3	u
O=C(NCC1CCCC(CNC(=O)N2CCc3ccccc32)C1)N1CCc2ccccc21 (configuration not stated)	21215*	-4	-1	0
Cn1c(Sc2ccc(C(F)(F)F)cc2[N+](=O)[O-])nnc1-c1ccccc1	18706*	-6	4	3
COc1cc(Br)c(S(=O)(=O)Nc2c(C)n(C)n(-c3ccccc3)c2=O)cc1OC	21059*	2	-4	-1
Cc1noc(C)c1S(=O)(=O)NC(=O)C1(C)CCN1C(=O)CC(c1ccccc1)c1ccccc1 (configuration not stated)	3810	-3	-5	-1
SMILES	Autofluor counter	Anthrax LF inh2	BoNT-F LC inh	BoNT A protease
CS(=O)(=O)N(CC(=O)N1CCC(C(N)=O)CC1)c1ccc(Oc2ccccc2)cc1	2980	0	-7	-1
CCOC(=O)C(NC(=O)CC(C)C)(Nc1cc(C)on1)C(F)(F)F (configuration not stated)	22923*	-2	-1	-2
Cc1cccc(NC(=O)CCSc2nncn2C)c1	22260*	-1	4	2
C=CCn1c(C)cc(C(=O)CSc2nc3ccccc3c(=O)[nH]2)c1C	3072	0	-3	0
CSC1=C(C#N)C(c2ccccc2C)C(C#N)=C(N)N1 (configuration not stated)	23095*	0	-5	u
CCOC(=O)C(C(=O)OCC)c1cc(Br)c2noc3c2c1C(=O)c1ccccc1-3	3932	58*	-6	68*
CN(C)C(Cc1ccc(C#N)cc1)C(=O)c1ccccc1 (configuration not stated)	8023	-2	-4	0
CCNC(=O)C1(C)CCCN(Cc2ccccc2-c2ccccc2)C1 (configuration not stated)	3772	-6	-4	0
CCOc1ccc(-c2nnn(CC(=O)NCCc3c[nH]c4ccccc34)n2)cc1	8532	-9	1	1
COc1ccc(NC(=O)C23CC4CC(C2)CC(n2cnc(Br)n2)(C4)C3)cc1OC	16534*	-4	-4	u
O=C(COC(=O)c1cc(=O)[nH]c2ccccc12)Nc1nc(-c2ccc(F)cc2)cs1	3762	-7	-2	0
COc1ccc(Nc2nnc(-c3ccc(N4CCOCC4)c([N+](=O)[O-])c3)c3ccccc23)cc1	22975*	-4	-10	-9
Nc1[nH]c(C(=O)c2ccccc2)c(-c2ccc(Cl)cc2Cl)c1C(=O)c1ccc(Br)cc1	6130	4	-6	-2
COC(=O)c1scc(C)c1N/N=C(\C)c1ccc(F)cc1	23635*	-10	-11	u
CC1CCN(CC(=O)N2c3ccccc3CCc3ccccc32)CC1	16766*	-6	-1	-1
COc1ccc(OC)c2c(C)cc(N3CCCN(C)CC3)nc12	21960*	-1	-7	-5
Cc1onc(-c2ccccc2Cl)c1C(=O)Nc1ccc(F)c(F)c1	22619*	-14	-3	0
C=CCNC(=S)Nc1sc2c(c1C(=O)OCC)CC(C(C)C)OC2 (configuration not stated)	22389*	0	0	0
CCC(NC(=O)CSc1nnnn1C1CC1)c1ccc(Br)cc1 (configuration not stated)	3848	-11	-14	0
O=C(c1cccc(C(F)(F)F)c1)N1CCc2c([nH]c3ccccc23)C1C(F)(F)F (configuration not stated)	3540	-5	u	-6
CCOC(=O)C1CCCN(C2CC(=O)N(c3cccc(C(F)(F)F)c3)C2=O)C1 (configuration not stated)	23785*	-3	-5	u
COc1ccc(NS(=O)(=O)Cc2ccccc2Cl)cn1	23973*	0	-8	u
Cc1occc1C(=O)NNC(=S)Nc1ccccc1C(F)(F)F	8370	-2	3	1
CC1Cc2ccccc2N1C(=O)CCS(=O)(=O)c1cccs1 (configuration not stated)	6867	13	4	-1
C[C@@H]1CN([C@H](C)CO)C(=O)c2cc(C#C[C@@H](C)O)cnc2O[C@H]1CN(C)C(=O)c1ccc(F)cc1	3912	0	-2	0
CCOc1ccccc1-c1cnc(NC)cn1	2954	-1	-3	0
CC(C)(C(=O)c1ccccc1)/[N+]([O-])=C/c1ccc(Br)cc1	22272*	-4	7	3
O=C(CSc1nccc(=O)[nH]1)Nc1ccc(F)c(Cl)c1	24003*	0	0	u
CCn1c(COc2ccccc2)nnc1SCC(=O)Nc1cc(C)ccc1OC	10154	-2	-12	0
COc1ccc(CNC(=O)c2ccc(N3CCC4(CC3)CC(c3ccc(Cl)cc3)=NO4)c(NC(=O)Cc3ccc(F)cc3)c2)cc1	3308	-5	-10	-1

Assay outcomes deposited in PubChem by NMMLSC.
